Screening results from PubChem BioAssay.
Rows were chosen to be rich in hits. Some 19% of all compounds tested hit in one or more screens of this group.
TDP1 cell noCPT = qHTS for Inhibitors of human tyrosyl-DNA phosphodiesterase 1 (TDP1): qHTS in cells in absence of CPT. DT40 Tdp1-/- hTDP1 cells, no CPT, ATP luminescence, 48 h. Potency, µM (highest dose often 46.2 µM), hits mostly inhibitors. actives 15% (n = 420,000). AID 686978, 2013; note: nearly all actives have a fitted effect of over 55% in size
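Readout: luminescence from CellTiter-Glo after 30 min in the dark at RT. Cells: DT40 Tdp1-/- with stable hTDP1, 400/well. Exposure: compounds alone, ≥48 hr, 37 °C.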
HT1080-NT tox = kills 2HG-producing HT-1080-NT fibrosarcoma cells; AID 686970; actives 1.6% (n = 360,000); HT-1080-NT fibrosarcoma viability, CellTiter-Glo ATP luminescence, 48 h; Potency, µM (titrated, usually from 46.1 µM), hits mostly cytotoxic;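 note: NT is the 2HG producing partner of a matched IDH1 knockdown line; nearly all actives have a fitted effect of over 55% in size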
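A 48-hour cytotoxicity screen used HT-1080-NT cells plated 2 hours before compound delivery. ATP-based CellTiter-Glo luminescence measured viability, normalized to DMSO and no-cell controls.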
IL-1B inflam inh = inhibitors of inflammasome signaling (IL-1 beta secretion) | actives 4.7% (n = 360,000) | AID 743279 | THP-1 LPS/ATP IL-1B secretion, AlphaLISA, 16 h; active compounds read low | activity change, % at 57.5 µM; in the data active = activity change below about -50%; inconclusive = mostly about -30% to -49%
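THP-1 cells pretreated 1 hr with compounds (up to 57.5 uM final), then stimulated with LPS (250 ng/mL final) plus ATP (1.25 mM final); secreted IL-1B measured by AlphaLISA after 16 hr, decreased signal indicating inhibition.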
HT1080 IDH1KD tx = toxicity to HT-1080 IDH1 knockdown cells (counter line). HT-1080 IDH1 knockdown viability, ATP luminescence, 48 h. Potency, µM (series often up to 46.1 µM), most hits filed as cytotoxic. actives 2% (n = 360,000). AID 686971
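After a 2 h attachment period, IDH1KD HT-1080 cells took pin-transferred compound for 48 h at 37 °C; ATP-based luminescence after 10 min room-temperature reagent incubation reported viability.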
TDP1 cell CPT = DT40-hTDP1 cell growth loss with CPT. Potency, µM (series often up to 46.2 µM), most hits filed as inhibitors. AID 686979. actives 12% (n = 420,000). chicken DT40 Tdp1-/-;hTDP1 cells + 20 nM CPT, ATP luminescence, 48 h; note: nearly all actives have a fitted effect of over 55% in size
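Chicken DT40 Tdp1-/- cells stably complemented with human TDP1 were seeded at 400 cells/well in medium containing 20 nM camptothecin, exposed to pin-transferred compounds, and grown at 37 °C for at least 48 hr. Viability was read as ATP luminescence.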
uPA generation = blocks generation of uPA at the cell surface; cell surface uPA generation assay, qHTS; Potency, µM (doses to about 38.3 µM), most hits filed as inhibitors; actives 0.31% (n = 330,000); AID 540303; active = well fitted inhibition curve with a large enough effect; inconclusive = small, poorly fitted or top-dose-only effect; inactive = no such curve, though single readings can be large or run the other way; tested in mouse RAW 264.7 cells; note: nearly all actives have a fitted effect of over 55% in size
Large screens that a line does not name were inactive. Unless noted, calls come from the whole dose curve; as a rule, active = well fitted curve in the direction sought with a large enough effect; inconclusive = small, poorly fitted or top-dose-only effect, or another doubt; inactive = no such curve, though single readings can be large; an effect the other way counts as inactive or inconclusive.

Cc1ccccc1Cn1c(CN2CCc3ccccc3C2)nc2c1c(=O)n(C)c(=O)n2C	TDP1 cell noCPT 21µM, HT1080-NT tox inconclusive, IL-1B inflam inh -59, HT1080 IDH1KD tx inconclusive, TDP1 cell CPT inconclusive, uPA generation inconclusive
Cc1coc2cc3oc(=O)c(CCC(=O)NCc4ccccc4Cl)c(C)c3cc12	none (no result: HT1080-NT tox, IL-1B inflam inh, HT1080 IDH1KD tx, uPA generation)
CCCc1cc(=O)oc2c(C)c3c(cc12)CN(CCc1ccc(Cl)cc1)CO3	TDP1 cell noCPT 15µM, TDP1 cell CPT 6.5µM (no result: HT1080-NT tox, IL-1B inflam inh, HT1080 IDH1KD tx, uPA generation)
CC(C)N1C(=O)/C(=C\c2nc3ccccc3c(=O)n2-c2ccccc2)c2ccccc21	TDP1 cell noCPT 16µM, HT1080-NT tox inconclusive, IL-1B inflam inh -106, HT1080 IDH1KD tx inconclusive, TDP1 cell CPT 23µM
Nc1nc(NCCCN2CCOCC2)nc(Nc2cccc(F)c2)c1[N+](=O)[O-]	TDP1 cell noCPT inconclusive, HT1080-NT tox inconclusive, HT1080 IDH1KD tx inconclusive, TDP1 cell CPT inconclusive
CCOc1cc(CO)cc(Br)c1OCC(N)=O	none
O=C(NCC1CCCO1)c1sc2ccccc2c1Cl (stereo not drawn)	none
Cc1ccc(NC(=O)N2CC=C(c3c[nH]c4ccccc34)CC2)cc1Cl	TDP1 cell noCPT 10µM, TDP1 cell CPT 18µM (no result: HT1080-NT tox, IL-1B inflam inh, HT1080 IDH1KD tx, uPA generation)
Cc1csc(NCC(=O)c2c(C)[nH]c3ccccc23)n1	none (no result: HT1080-NT tox, IL-1B inflam inh, HT1080 IDH1KD tx, uPA generation)
COc1ccc(-c2noc(-c3ccc(NCC4CCCO4)c([N+](=O)[O-])c3)n2)cc1OC (stereo not drawn)	TDP1 cell CPT inconclusive (no result: HT1080-NT tox, IL-1B inflam inh, HT1080 IDH1KD tx, uPA generation)
Cc1ccc(OCCSCc2nnc(NC(=O)Nc3cccc(Cl)c3)s2)cc1	TDP1 cell noCPT 4.6µM, HT1080-NT tox inconclusive, HT1080 IDH1KD tx inconclusive, TDP1 cell CPT 4.6µM
CN1CCN(C(=O)c2ccc3c(Cl)c4c(nc3c2)CCCC4)CC1	TDP1 cell CPT inconclusive, uPA generation inconclusive
CCN(CC)C(=O)c1[nH]cnc1C(=O)NCCCCCNC(=O)OC(C)(C)C	none
CC(C)(C)OC[C@H](NC(=O)c1[nH]cnc1C(=O)Nc1ccccc1F)C(=O)OC(C)(C)C	TDP1 cell noCPT 20.6µM, HT1080-NT tox inconclusive, HT1080 IDH1KD tx inconclusive, TDP1 cell CPT 20.6µM (no result: uPA generation)
CCOC(=O)c1ccc(NC(=O)Nc2ccc(S(N)(=O)=O)cc2)cc1	none
COc1ccc(/C(C)=N/Nc2ncc(Cl)cc2Cl)c(O)c1	TDP1 cell noCPT 0.0082µM, HT1080-NT tox 4.6µM, HT1080 IDH1KD tx inconclusive, TDP1 cell CPT inconclusive
COc1ccc2[nH]cc(CCNC(=O)c3cnn(-c4ccccc4Cl)c3C3CCN(C(=O)OC(C)(C)C)CC3)c2c1	TDP1 cell noCPT 10µM, TDP1 cell CPT 13µM (no result: HT1080-NT tox, IL-1B inflam inh, HT1080 IDH1KD tx, uPA generation)
CC(C)C(c1nnnn1Cc1ccc(F)cc1)N1CCN(C(=O)c2ccco2)CC1 (stereo not drawn)	TDP1 cell noCPT 16µM, TDP1 cell CPT inconclusive
CC(=O)OC(COc1cccc(C)c1)Cn1cnc2ccccc21 (stereo not drawn)	TDP1 cell noCPT 16µM, TDP1 cell CPT inconclusive
CCCCCCCCN1C(=O)[C@H](CC(=O)NCCC(C)C)C[C@@]2(C(=O)OC)CCCCC=C12	TDP1 cell noCPT 16µM, HT1080-NT tox inconclusive, IL-1B inflam inh -60, TDP1 cell CPT inconclusive (no result: uPA generation)
Cc1noc(C)c1-c1nc(N2CCN(C)CC2)c2ccccc2n1	none (no result: HT1080-NT tox, IL-1B inflam inh, HT1080 IDH1KD tx, uPA generation)
COC(=O)c1cc(OC)c(OC)cc1NC(=O)c1ccc(C)o1	TDP1 cell noCPT 18µM, TDP1 cell CPT 15µM (no result: uPA generation)
COc1ccccc1C=NN1C(=O)CSC1=S	TDP1 cell CPT inconclusive
Cc1ccc2oc(=O)c3cc(C(=O)Nc4ccc(C)c(F)c4)sc3c2c1	none (no result: HT1080-NT tox, IL-1B inflam inh, HT1080 IDH1KD tx, uPA generation)
C=CC[C@@H](CC(=O)OC(C)(C)C)C(=O)OC[C@@H]1CCCN1C(=O)[C@@H](CC=C)CC(=O)N[C@@H](CO)Cc1ccccc1	TDP1 cell noCPT inconclusive, TDP1 cell CPT inconclusive
C[C@H]1CN([C@@H](C)CO)C(=O)Cc2cc(NC(=O)C3CC3)ccc2O[C@H]1CN(C)Cc1ccc(Oc2ccccc2)cc1	TDP1 cell noCPT inconclusive, HT1080-NT tox inconclusive, IL-1B inflam inh -72, TDP1 cell CPT inconclusive, uPA generation inconclusive
COc1ccc(Cc2[nH]n3c(=O)cc(C(C)C)nc3c2-c2ccccc2)cc1	TDP1 cell noCPT 7.3µM, HT1080-NT tox inconclusive, HT1080 IDH1KD tx inconclusive, TDP1 cell CPT 18µM
CCCCCCCCN1C(=O)[C@H](CC(=O)NCCc2ccccc2OC)C[C@@]2(C(=O)OC)CC(C)(C)CC=C12	TDP1 cell noCPT inconclusive, HT1080-NT tox inconclusive, HT1080 IDH1KD tx inconclusive, TDP1 cell CPT 21µM (no result: uPA generation)
COc1ccccc1N1CCN(C(=O)CSc2nc(-c3ccco3)cc(C(F)(F)F)n2)CC1	TDP1 cell noCPT 23µM, TDP1 cell CPT inconclusive
COc1ccc(/C=C/C(=O)c2cc(F)ccc2OC(=O)c2ccccc2C)cc1OC	TDP1 cell noCPT 1µM, HT1080-NT tox 1.3µM, IL-1B inflam inh -99, HT1080 IDH1KD tx 3.3µM, TDP1 cell CPT 0.92µM
COC(=O)/C=C1/C(=O)N/C(=N\c2nc(C)cc(C)n2)N1c1ccc(OC)cc1	none
Cn1c(=O)c(C(=O)COC(=O)c2cc(C3CC3)nc3ccccc23)c(N)n(Cc2ccccc2)c1=O	TDP1 cell noCPT 16µM, TDP1 cell CPT 21µM
Cc1ccccc1OCC(=O)Nc1ccccc1OCc1cc(=O)n2ccccc2n1	none (no result: HT1080-NT tox, IL-1B inflam inh, HT1080 IDH1KD tx, uPA generation)
Cc1c(C=O)c2ccccn2c1C(=O)c1ccc(Cl)c([N+](=O)[O-])c1	TDP1 cell noCPT 16µM, TDP1 cell CPT inconclusive
COc1cccc(CNC(=O)CCc2c(C)nn(-c3ccc(N4CCOCC4)nn3)c2C)c1	none (no result: HT1080-NT tox, IL-1B inflam inh, HT1080 IDH1KD tx, uPA generation)
Cc1cn2c(=O)cc(COC(=O)COc3ccc(F)cc3)nc2s1	none (no result: HT1080-NT tox, IL-1B inflam inh, HT1080 IDH1KD tx, uPA generation)
CCc1ccc(NC(=O)c2ccc3c(O)c(S(=O)(=O)c4ccc(Cl)cc4)c(=O)[nH]c3c2)cc1	none (no result: HT1080-NT tox, IL-1B inflam inh, HT1080 IDH1KD tx, uPA generation)
Cc1cc(C(=O)CN2CCN(CC(=O)Nc3cccc(F)c3)CC2)c(C)n1C1CC1	none
Cc1n[nH]c(C)c1S(=O)(=O)N1CCCC(C(=O)NCc2ccc(F)cc2)C1 (stereo not drawn)	none
Cc1nnc(NC(=O)Nc2cccc(Cl)c2)s1	TDP1 cell noCPT 13µM, TDP1 cell CPT inconclusive
Cn1c(N)c(C(=O)CSc2nn(-c3ccc(F)cc3)c(=S)s2)c(=O)n(C)c1=O	TDP1 cell noCPT 23µM, TDP1 cell CPT 21µM
CCOC(=O)c1c(NC(=O)Nc2cccc(Cl)c2)sc(C)c1C	TDP1 cell noCPT inconclusive
CC1=C(C(=O)Nc2ccccc2)C(c2coc3ccccc3c2=O)C2=C(CCCC2=O)N1 (stereo not drawn)	none
Cc1ccc(C)c(S(=O)(=O)Nc2ccc(O)c3ccccc23)c1	TDP1 cell noCPT 15µM, TDP1 cell CPT 13µM, uPA generation inconclusive
